Compound activity from PubChem BioAssay.
Rows were chosen to be rich in hits. Some 2.4% of all compounds tested hit in one or more screens of this group.
Platelet DG rel: inhibitors of platelet dense granule secretion, primary screen, cell-based, MLPCN, human platelets | human platelet-rich plasma, SFLLRN dense granule ATP release, luminescence | inhibition, %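 (compounds screened at 7.5 µM in platelet-rich plasma)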 | 300,000 compounds, 0.22% hits;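 active means mean replicate score, as percent of positive control, at or above 50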
SENP7 inh: SENP7 protease inhibitors, primary screen, biochemical, luminescence, uHTS; recombinant SENP7, Z-RLRGG-aminoluciferin luminescence, 40 min; inhibition, % at 5 µM; 330,000 compounds, 1.5% hits; AID 434973, 2010; Sentrin-specific protease 7 (Homo sapiens), Q9BQF6;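 active means inhibition above about 50% at the single test dose, limit read from the data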;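 further: plate controls were DMSO with enzyme for no effect and no enzyme buffer wells for full effect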
SENP6 inh: SENP6 protease inhibitors, primary screen, biochemical, luminescence, uHTS; Recombinant SENP6 catalytic domain, aminoluciferin luminescence; AID 2599, 2010; 330,000 compounds, 1.8% hits; Sentrin-specific protease 6 (Homo sapiens), Q9GZR1; inhibition, % at 10 µM;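 active means inhibition above about 50% at the single tested dose, limit read from the data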;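 further: plate controls were DMSO wells with enzyme for no effect and DMSO wells lacking enzyme for full effect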
Target sequence (Q9GZR1 628-1112 limits assumed): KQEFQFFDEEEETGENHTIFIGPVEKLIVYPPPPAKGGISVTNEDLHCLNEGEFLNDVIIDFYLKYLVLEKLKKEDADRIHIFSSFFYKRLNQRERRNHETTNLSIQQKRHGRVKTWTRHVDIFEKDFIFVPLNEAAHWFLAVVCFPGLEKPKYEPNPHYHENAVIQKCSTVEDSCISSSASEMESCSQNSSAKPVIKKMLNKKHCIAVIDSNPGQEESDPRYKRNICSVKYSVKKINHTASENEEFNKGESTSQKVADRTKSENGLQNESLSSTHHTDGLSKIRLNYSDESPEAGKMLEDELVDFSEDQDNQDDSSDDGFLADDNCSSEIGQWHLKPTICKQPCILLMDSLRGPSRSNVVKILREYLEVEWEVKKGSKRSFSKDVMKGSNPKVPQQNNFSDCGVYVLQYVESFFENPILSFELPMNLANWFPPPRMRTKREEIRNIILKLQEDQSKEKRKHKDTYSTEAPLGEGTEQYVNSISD
SENP8 block-1: SENP8 protease inhibitors, primary screen, biochemical, luminescence; 330,000 compounds, 1.2% hits; purified SENP8, Z-RLRGG-aminoluciferin cleavage; Sentrin-specific protease 8 (Homo sapiens), Q96LD8; inhibition, % at 10 µM; in the data active means inhibition above about 50%
SENP8 block-2: human SENP8 protease inhibitors, primary screen, biochemical, fluorescence, Nedd8 protein substrate, uHTS | Sentrin-specific protease 8 (Homo sapiens), Q96LD8 | recombinant SENP8 | inhibition, % at 20 µM | 360,000 compounds, 0.64% hits; in the data active means inhibition mostly above about 40%, no sharp cut-off; inactive means mostly below about 27%
An asterisk follows results filed as active; . = no result given.

SMILES | Platelet DG rel | SENP7 inh | SENP6 inh | SENP8 block-1 | SENP8 block-2
CC(=O)Nc1ccc(C(=O)N(C)c2ccccc2)cc1 | 77* | -2 | -5 | -7 | 1
CCn1c(SCC(=O)N(C)c2c(N)n(Cc3ccccc3)c(=O)[nH]c2=O)nc2ccccc21 | 59* | 6 | -8 | -1 | 8
NC(=S)N=Nc1c(O)cc(O)c2[nH]c(=O)ccc12 | . | . | . | . | 75*
CN(C)c1ccc(N=Nc2ccc(S(N)(=O)=O)cc2)cc1 | 8 | 32 | 3 | -10 | 21
COc1ccc2oc(=N)c(C(=O)Nc3ccc(C)cc3)cc2c1 | -4 | 4 | -20 | 11 | -5
COc1ccccc1Nc1ncnc2c1c(C)c(C)n2CCO | 2 | -6 | -3 | 0 | -94
O=C(/C=C/c1ccc2c(c1)OCO2)Nc1nncs1 | 19 | 84* | 60* | 41 | -427
O=C1OCCC1Sc1nnnn1-c1ccc(Cl)cc1 (stereo not given) | 0 | 6 | -14 | -11 | 7
CN(C)c1ccc(NC(=O)Nc2ccc3snnc3c2)cc1 | -43 | 62* | 70* | 23 | 28
O=C(Nc1ccccc1)Nc1ccc2nnsc2c1 | 7 | 63* | 54* | 42 | -4
Oc1ccc2ccccc2c1/C=N/Nc1ccccc1 | 7 | -3 | -17 | -11 | -56
O=C(N=Nc1ccc(NOC(=O)c2ccccc2Br)cc1)c1ccccc1O | 2 | 63* | 91* | 86* | .
Cc1[nH]n(-c2ccccc2)c(=O)c1C(C[N+](=O)[O-])c1ccc(Br)cc1 (stereo not given) | 7 | 41 | 35 | 25 | 88*
Oc1c(CN2CCCCC2)cc(Br)c2cccnc12 | -3 | 13 | 19 | 15 | 53*
COc1cc([N+](=O)[O-])cc(/C=C2/SC(=S)N(Cc3ccccc3)C2=O)c1O | 1 | . | . | . | 37
CC(=O)NC(c1ccccc1)c1cccnc1 (stereo not given) | 3 | 3 | 0 | -2 | 8
CC1(c2ccccc2)NC(=O)N(CC(=O)Nc2ccccc2C(=O)N2CCCCC2)C1=O (stereo not given) | -3 | -5 | -15 | -7 | -1
Oc1ccc(-c2csc(Nc3ncccn3)n2)cc1 | 11 | 72* | 37 | 56* | 10
O=[N+]([O-])c1ccc(CNc2ccc(F)cc2)s1 | 2 | 10 | 11 | 3 | 38
CC(N=Cc1cccc(O)c1O)c1ccccc1 (stereo not given) | 13 | -7 | 27 | 3 | 81*
CCOC(=O)N1CCN(c2cc(NCCC(=O)O)c3c4c(onc24)-c2ccccc2C3=O)CC1 | . | 26 | 48 | 26 | 88*
COc1cccc(N(CC(=O)N2CCCCCC2)S(C)(=O)=O)c1 | -13 | 4 | 9 | -3 | 16
O=C(Nc1ccc(CN2CCCCC2)cc1)Nc1ccccc1Cl | -8 | 9 | 2 | -9 | 18
COc1ccc(NC(=O)c2cc(S(=O)(=O)N3CCCCC3)c[nH]2)cc1Cl | -7 | 5 | 2 | 2 | 13
O=C(O)c1cc(NN=Nc2cccc([N+](=O)[O-])c2)cc([N+](=O)[O-])c1 | -2 | 20 | 77* | 57* | 16
SMILES | Platelet DG rel | SENP7 inh | SENP6 inh | SENP8 block-1 | SENP8 block-2
O=C(CCc1ccc(S(=O)(=O)N2CCOCC2)cc1)N/N=C/c1ccc(O)c(O)c1O | 15 | 8 | -5 | -3 | 39*
O=[N+]([O-])c1cnc2nc(-c3ccncc3)nn2c1O | 13 | 96* | 99* | 93* | 10
O=S(=O)(Nc1cccc(-c2cn3c(n2)SCC3)c1)c1ccccc1 | -1 | 15 | -9 | 2 | 18
COC(=O)c1ccccc1NC(=O)Nc1ccc(C(=O)N2CCCC2)cc1 | -7 | 9 | 13 | 11 | 14
COc1cccc2c1C(=O)c1c(O)c3c(c(O)c1C2=O)CC(O)(C(C)=O)CC3OC1CC(O)C(O)C(C)O1 (stereo not given) | . | . | . | . | 50*
Cc1cccc(C)c1NC(=O)CSc1nnc(-c2ccco2)c(-c2ccco2)n1 | 3 | -5 | 8 | 12 | 60*
Cc1ccc2nc(-c3ccccc3)oc(=O)c2c1 | -1 | 35 | 46 | -13 | -138
Oc1ccc(/C=N/Nc2ccc(Cl)nn2)c(O)c1O | 10 | 4 | 20 | 5 | 49*
O=S(=O)(Nc1ccc(-c2ccc(N3CCOCC3)nn2)cc1)c1ccc(Cl)c(Cl)c1 | 50* | -1 | -2 | -1 | -38
CCOC(=O)N1CCC(N2C(=O)c3ccc(C(=O)NCCC(C)C)cc3C2=O)CC1 | -10 | 2 | -17 | 5 | 10
O=C(Cc1ccccc1)Nc1nc2ccccc2s1 | -4 | -1 | 5 | -13 | -2
CCc1nnc(SC(C)C(=O)Nc2nccs2)n1C (stereo not given) | -1 | 10 | -22 | -8 | 4
O=C(O)CCSc1nc2ccccc2s1 | -5 | -18 | -3 | -16 | 7
CCCCNC(=O)Nc1ccc(Br)cn1 | 53* | 7 | -10 | -9 | 19
CCCC1SCC(C)(C)NC1=O (stereo not given) | . | . | . | . | 7
S=c1nc(-c2csc3c2CCCC3)[nH][nH]1 | -9 | 3 | -17 | 8 | -10
CC(NC(=O)CCc1nc2cc(S(=O)(=O)N3CCOCC3)ccc2n1C)c1ccc(S(N)(=O)=O)cc1 (stereo not given) | 55* | 7 | -10 | -5 | 3
Cc1ccc(N2C(=O)[C@@H]3[C@H](C2=O)C2c4ccccc4C=CN2[C@@H]3C(=O)c2ccco2)c(C)c1 (stereo not given in full) | 6 | 51* | 43 | 42 | -123
Cc1[nH]n(-c2ccccc2)c(=O)c1N=Nc1nccs1 | 5 | 35 | 40 | 15 | 56*
CCc1ccccc1NC(=O)Nc1ccc2c(c1)OCO2 | 2 | 82* | -12 | 37 | 8
O=C(NCc1ccccc1C(F)(F)F)c1cccc2c1C(=O)c1ccc(N3CCC(N4CCCCC4)CC3)cc1S2(=O)=O | . | . | . | . | -31
O=C(CCC(=O)Nc1ccc(Br)cc1)N/N=C/c1ccc(O)cc1 | -13 | 2 | 3 | 1 | 20
O=C1c2ccccc2C(=O)c2[nH]c(=O)[nH]c21 | -1 | 36 | 65* | 35 | 55*
CCCNC(=O)C1(C)CCCN(Cc2ccc(C(=O)OCC)o2)C1 (stereo not given) | . | . | . | . | 19
CC(C)(C)c1ccc(NC(=O)COC(=O)c2ccc([N+](=O)[O-])s2)cc1 | . | . | . | . | 20
FC(F)(F)Oc1ccccc1C(c1nnnn1C1CCCC1)N1CCN(C/C=C/c2ccccc2)CC1 (stereo not given) | . | . | . | . | 12
Cc1cc2nc(-c3ccc(SCc4ccc(C(=O)O)cc4)nc3)[nH]c2cc1C | -1 | . | . | . | -384
COc1ccc(NC(=O)c2cccnc2Nc2ccc(OC)cc2)cc1 | -37 | 4 | -7 | -7 | 18
O=[N+]([O-])c1cc2c(cc1C=Nc1ccccc1)OCO2 | -2 | 12 | 57* | 13 | -304
